One compound from ChEMBL document CHEMBL1961873, “Compounds: GSK PKIS; Assays: Nanosyn kinase panel” (2012) can be followed below.

SMILES strings stand for the structures.

One may read the inhibition as the change of the read-out against control, counted positive when it falls.

The target in assay [1] is Sphingosine kinase 1 (Homo sapiens) (UniProt Q9NYA1). The settings on record: at 1 µM.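 Also: mean SPHK1 inhibition value reported from the GSK PKIS kinase panel screen.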
In assay [2] the target is T1, Sphingosine kinase 2 (Homo sapiens) (UniProt Q9NRA0).
T1 sequence (whole entry): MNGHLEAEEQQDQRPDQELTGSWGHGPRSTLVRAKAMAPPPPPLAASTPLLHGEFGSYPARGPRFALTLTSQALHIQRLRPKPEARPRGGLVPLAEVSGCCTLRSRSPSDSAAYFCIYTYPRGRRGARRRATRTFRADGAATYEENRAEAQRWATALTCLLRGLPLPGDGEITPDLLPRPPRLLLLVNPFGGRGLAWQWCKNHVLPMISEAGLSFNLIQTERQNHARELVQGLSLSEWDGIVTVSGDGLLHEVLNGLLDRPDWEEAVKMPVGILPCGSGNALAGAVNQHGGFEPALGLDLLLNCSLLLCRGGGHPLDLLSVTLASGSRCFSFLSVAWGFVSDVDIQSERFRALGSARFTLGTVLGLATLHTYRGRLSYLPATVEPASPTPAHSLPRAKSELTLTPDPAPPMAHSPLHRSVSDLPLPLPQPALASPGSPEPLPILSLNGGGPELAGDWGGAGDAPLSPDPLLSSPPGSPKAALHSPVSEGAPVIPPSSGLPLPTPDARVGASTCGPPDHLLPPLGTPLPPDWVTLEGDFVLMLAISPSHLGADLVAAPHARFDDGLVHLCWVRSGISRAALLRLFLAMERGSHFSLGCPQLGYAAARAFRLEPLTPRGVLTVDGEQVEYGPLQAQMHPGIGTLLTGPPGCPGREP
Conditions: at 0.1 µM.

For assay [3], the target named is T1, Sphingosine kinase 2 (Homo sapiens). Conditions: at 1 µM.
The target in assay [4] is Casein kinase II subunit alpha (Homo sapiens) (UniProt P68400). The settings on record: at 0.1 µM.
Sequence of Casein kinase II subunit alpha (Homo sapiens) (P68400 whole entry, looked up): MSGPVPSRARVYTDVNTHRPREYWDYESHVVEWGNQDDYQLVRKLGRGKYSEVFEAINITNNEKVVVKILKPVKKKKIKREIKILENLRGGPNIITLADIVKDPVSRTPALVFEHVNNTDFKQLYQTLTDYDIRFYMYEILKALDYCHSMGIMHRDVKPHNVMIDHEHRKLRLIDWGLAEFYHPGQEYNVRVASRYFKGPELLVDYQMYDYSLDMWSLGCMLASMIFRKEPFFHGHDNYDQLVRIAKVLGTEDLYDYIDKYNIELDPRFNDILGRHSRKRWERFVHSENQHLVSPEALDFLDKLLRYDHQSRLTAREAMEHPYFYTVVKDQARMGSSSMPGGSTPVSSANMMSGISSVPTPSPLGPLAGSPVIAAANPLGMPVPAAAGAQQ
Assay [5] has the same target. The settings on record: at 1 µM.
The target of assay [6] is T2, Inhibitor of nuclear factor kappa-B kinase subunit alpha (Homo sapiens) (UniProt O15111).
T2 sequence (whole entry): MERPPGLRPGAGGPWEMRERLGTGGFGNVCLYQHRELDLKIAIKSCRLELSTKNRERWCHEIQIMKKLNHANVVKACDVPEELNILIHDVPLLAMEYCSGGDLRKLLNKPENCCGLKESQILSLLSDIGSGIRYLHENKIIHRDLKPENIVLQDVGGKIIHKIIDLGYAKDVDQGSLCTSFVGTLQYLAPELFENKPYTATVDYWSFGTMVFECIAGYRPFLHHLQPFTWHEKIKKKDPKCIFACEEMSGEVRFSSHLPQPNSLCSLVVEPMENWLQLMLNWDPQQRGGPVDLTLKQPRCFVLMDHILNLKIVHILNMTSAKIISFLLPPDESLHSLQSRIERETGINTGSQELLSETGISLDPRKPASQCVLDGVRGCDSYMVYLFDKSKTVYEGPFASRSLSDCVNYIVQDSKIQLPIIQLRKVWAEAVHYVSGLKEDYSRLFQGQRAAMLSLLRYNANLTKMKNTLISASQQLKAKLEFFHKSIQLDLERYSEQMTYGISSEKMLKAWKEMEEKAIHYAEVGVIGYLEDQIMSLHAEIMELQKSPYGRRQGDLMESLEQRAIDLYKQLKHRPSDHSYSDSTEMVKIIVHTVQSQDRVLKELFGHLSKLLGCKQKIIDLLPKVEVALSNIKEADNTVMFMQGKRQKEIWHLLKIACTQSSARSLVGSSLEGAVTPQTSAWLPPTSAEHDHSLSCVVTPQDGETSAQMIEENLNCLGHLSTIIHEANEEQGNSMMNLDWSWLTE
Conditions: at 0.1 µM.

The target in assay [7] is T2, Inhibitor of nuclear factor kappa-B kinase subunit alpha (Homo sapiens). The settings on record: at 1 µM.
Assay [8] deals with T3, Inhibitor of nuclear factor kappa-B kinase subunit beta (Homo sapiens) (UniProt O14920).
T3 sequence (whole entry): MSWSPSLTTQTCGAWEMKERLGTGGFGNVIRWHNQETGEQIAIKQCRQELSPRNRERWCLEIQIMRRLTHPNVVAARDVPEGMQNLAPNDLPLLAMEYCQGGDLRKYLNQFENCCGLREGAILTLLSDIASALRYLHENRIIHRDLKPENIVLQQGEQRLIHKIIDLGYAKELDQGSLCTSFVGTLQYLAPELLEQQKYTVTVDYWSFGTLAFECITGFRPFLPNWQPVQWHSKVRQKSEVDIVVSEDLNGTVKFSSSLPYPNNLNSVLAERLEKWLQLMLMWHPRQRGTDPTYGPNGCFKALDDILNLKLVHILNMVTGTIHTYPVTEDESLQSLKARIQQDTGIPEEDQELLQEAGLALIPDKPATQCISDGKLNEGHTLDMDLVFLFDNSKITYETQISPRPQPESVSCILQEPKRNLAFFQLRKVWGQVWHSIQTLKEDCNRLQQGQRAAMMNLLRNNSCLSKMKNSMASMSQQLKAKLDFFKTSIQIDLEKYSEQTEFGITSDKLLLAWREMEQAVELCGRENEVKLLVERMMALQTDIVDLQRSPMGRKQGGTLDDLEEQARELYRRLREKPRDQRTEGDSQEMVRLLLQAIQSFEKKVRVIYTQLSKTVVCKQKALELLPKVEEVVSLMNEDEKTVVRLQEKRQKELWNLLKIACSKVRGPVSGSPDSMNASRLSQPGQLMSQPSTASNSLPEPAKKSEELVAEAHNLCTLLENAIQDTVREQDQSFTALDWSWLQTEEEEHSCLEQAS
The settings on record: at 0.1 µM.

Assay [9] deals with T3, Inhibitor of nuclear factor kappa-B kinase subunit beta (Homo sapiens). The settings on record: at 1 µM.
The target of assay [10] is T4, Inhibitor of nuclear factor kappa-B kinase subunit epsilon (Homo sapiens) (UniProt Q14164).
T4 sequence (whole entry): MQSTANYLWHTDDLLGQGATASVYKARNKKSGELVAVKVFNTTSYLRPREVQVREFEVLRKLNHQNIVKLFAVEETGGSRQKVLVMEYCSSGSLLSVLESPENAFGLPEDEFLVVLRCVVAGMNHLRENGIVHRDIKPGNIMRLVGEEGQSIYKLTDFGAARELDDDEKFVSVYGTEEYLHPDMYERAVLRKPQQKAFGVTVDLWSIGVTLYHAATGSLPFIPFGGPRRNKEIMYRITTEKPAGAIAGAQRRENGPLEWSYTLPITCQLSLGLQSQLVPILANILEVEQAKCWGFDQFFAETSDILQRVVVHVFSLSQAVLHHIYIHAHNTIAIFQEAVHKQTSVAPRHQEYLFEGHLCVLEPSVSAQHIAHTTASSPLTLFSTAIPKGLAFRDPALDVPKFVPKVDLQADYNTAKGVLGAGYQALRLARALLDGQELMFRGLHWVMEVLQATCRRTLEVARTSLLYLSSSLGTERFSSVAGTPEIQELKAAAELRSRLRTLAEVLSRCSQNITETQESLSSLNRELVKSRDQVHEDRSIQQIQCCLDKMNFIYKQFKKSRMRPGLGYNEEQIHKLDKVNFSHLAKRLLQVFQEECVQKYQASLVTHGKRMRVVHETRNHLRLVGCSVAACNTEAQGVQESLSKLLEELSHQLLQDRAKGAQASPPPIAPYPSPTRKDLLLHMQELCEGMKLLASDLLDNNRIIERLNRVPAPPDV
The settings on record: at 0.1 µM.

The target of assay [11] is T4, Inhibitor of nuclear factor kappa-B kinase subunit epsilon (Homo sapiens). The settings on record: at 1 µM.
Assay [12] addresses T5, Serine/threonine-protein kinase Nek1 (Homo sapiens) (UniProt Q96PY6).
T5 sequence (whole entry): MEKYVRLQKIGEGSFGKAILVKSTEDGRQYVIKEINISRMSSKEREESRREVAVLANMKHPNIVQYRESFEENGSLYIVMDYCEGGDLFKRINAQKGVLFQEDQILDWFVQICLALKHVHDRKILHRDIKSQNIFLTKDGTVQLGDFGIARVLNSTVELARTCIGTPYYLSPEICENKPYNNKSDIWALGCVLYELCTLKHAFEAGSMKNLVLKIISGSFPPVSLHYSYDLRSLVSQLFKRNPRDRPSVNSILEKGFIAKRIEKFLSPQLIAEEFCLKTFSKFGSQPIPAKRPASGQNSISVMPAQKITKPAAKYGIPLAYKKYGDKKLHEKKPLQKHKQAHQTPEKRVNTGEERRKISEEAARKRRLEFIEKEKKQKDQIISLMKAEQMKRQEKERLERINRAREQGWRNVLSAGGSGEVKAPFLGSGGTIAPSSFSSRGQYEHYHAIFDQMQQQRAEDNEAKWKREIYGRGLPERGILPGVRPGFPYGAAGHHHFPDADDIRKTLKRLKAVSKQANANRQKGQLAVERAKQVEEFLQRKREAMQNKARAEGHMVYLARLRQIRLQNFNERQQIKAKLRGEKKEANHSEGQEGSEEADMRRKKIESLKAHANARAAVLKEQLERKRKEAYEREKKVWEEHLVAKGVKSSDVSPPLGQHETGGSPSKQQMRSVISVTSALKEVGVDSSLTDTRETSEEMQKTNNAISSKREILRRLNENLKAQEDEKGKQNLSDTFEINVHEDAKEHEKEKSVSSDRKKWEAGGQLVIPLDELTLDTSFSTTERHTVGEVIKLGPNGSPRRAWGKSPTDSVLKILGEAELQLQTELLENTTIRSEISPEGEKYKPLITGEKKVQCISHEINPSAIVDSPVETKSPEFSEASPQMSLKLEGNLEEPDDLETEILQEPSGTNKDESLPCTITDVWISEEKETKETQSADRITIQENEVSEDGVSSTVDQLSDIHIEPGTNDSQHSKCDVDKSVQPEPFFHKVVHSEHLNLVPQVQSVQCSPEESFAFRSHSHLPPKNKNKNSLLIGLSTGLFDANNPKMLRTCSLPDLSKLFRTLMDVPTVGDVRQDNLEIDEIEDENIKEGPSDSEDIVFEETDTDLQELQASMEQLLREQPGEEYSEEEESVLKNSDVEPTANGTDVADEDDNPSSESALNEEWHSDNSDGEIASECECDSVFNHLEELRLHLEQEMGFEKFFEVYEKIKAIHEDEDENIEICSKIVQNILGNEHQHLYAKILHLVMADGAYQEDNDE
Conditions: at 0.1 µM.

Assay [13] concerns the target T5, Serine/threonine-protein kinase Nek1 (Homo sapiens). Conditions: at 1 µM.
Assay [14] has as its target T6, Serine/threonine-protein kinase Nek2 (Homo sapiens) (UniProt P51955).
T6 sequence (whole entry): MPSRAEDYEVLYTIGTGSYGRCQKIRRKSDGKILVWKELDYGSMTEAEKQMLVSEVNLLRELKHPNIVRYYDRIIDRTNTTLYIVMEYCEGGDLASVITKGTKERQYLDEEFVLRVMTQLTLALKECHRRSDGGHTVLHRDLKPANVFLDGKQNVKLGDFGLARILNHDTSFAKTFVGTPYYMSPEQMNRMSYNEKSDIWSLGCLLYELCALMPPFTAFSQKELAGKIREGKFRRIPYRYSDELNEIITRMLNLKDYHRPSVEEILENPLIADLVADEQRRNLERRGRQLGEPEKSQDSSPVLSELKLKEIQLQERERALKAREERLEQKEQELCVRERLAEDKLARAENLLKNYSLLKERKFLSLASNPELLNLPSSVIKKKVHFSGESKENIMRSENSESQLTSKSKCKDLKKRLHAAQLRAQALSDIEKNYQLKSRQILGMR
Conditions: at 0.1 µM.

Assay [15] concerns the target T6, Serine/threonine-protein kinase Nek2 (Homo sapiens). Conditions: at 1 µM.
Assay [16] concerns the target Serine/threonine-protein kinase Nek6 (Homo sapiens) (UniProt Q9HC98). Conditions: at 0.1 µM.
For assay [17] the target is unchanged. Conditions: at 1 µM.
Assay [18] concerns the target Serine/threonine-protein kinase Nek7 (Homo sapiens) (UniProt Q8TDX7). The settings on record: at 0.1 µM.
For assay [19] the target is unchanged. Conditions: at 1 µM.
For assay [20], the target named is T7, Serine/threonine-protein kinase Nek9 (Homo sapiens) (UniProt Q8TD19).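 Also: reported value is the mean percent inhibition of NEK9.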
T7 sequence (whole entry): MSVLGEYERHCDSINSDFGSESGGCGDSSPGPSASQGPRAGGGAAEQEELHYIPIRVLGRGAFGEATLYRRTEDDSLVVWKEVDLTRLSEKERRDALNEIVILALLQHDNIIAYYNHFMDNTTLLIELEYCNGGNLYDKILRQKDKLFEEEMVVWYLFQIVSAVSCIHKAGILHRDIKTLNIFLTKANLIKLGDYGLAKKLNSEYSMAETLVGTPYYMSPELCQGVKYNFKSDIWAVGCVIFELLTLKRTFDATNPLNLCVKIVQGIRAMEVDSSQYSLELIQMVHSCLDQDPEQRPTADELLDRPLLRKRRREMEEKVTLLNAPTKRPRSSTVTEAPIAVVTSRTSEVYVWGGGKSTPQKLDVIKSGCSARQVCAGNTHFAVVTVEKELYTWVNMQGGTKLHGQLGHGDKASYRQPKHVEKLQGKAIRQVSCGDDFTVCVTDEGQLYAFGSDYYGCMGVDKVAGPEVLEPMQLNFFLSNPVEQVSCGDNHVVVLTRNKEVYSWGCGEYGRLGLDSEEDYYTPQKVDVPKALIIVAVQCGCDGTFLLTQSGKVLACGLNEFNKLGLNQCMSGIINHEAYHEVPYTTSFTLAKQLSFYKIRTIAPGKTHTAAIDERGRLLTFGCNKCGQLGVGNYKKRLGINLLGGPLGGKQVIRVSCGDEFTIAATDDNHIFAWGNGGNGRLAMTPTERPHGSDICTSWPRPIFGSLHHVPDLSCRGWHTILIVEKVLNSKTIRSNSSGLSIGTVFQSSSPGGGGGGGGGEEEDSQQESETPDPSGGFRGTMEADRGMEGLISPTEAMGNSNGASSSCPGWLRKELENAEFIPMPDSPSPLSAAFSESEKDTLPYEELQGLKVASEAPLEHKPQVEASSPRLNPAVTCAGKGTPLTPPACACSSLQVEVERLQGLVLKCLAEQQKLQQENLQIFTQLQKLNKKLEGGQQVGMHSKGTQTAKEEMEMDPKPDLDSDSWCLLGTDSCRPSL
Conditions: at 0.1 µM.

Sequence of Serine/threonine-protein kinase Nek6 (Homo sapiens) (Q9HC98 whole entry): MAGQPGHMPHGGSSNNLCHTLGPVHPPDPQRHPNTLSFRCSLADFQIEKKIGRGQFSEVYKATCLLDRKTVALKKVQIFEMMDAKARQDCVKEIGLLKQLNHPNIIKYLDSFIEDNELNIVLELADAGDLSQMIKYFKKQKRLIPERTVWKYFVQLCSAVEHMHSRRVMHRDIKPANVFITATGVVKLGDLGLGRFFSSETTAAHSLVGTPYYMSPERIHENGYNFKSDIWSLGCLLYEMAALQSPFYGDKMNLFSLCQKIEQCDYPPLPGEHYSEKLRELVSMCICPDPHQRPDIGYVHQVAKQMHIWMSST
Sequence of Serine/threonine-protein kinase Nek7 (Homo sapiens) (Q8TDX7 whole entry, looked up): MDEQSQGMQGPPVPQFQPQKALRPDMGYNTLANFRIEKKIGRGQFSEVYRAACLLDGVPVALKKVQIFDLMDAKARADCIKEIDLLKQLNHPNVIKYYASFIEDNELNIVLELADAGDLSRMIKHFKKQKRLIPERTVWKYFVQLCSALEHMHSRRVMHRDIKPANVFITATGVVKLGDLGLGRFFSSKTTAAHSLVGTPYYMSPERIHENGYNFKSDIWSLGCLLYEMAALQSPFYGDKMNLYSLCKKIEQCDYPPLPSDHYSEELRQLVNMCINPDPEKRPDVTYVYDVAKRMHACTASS
Sequence of Sphingosine kinase 1 (Homo sapiens) (Q9NYA1 whole entry): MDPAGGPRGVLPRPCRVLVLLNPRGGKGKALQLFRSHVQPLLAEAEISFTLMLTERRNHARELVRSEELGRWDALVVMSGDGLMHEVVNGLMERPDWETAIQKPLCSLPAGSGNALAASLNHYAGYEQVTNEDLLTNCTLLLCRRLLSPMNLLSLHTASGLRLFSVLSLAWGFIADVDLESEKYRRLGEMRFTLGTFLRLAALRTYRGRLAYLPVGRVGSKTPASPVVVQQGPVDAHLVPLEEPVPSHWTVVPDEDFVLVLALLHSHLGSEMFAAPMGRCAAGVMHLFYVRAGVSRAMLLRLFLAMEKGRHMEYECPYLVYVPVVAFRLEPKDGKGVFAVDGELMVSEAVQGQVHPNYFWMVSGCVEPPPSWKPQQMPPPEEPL

Turning to `Nc1nonc1-c1nc2cnccc2n1C1CCCCC1`, the inhibition in assay [1] was 0.54%; in [2], 1.2%; in assay [3], 0.21%; in [4], -0.44%; in [5] it was 4.16%; in [6], -6.64%. Besides, the inhibition was -2.66% in assay [7]; -2.5% in [8]; -5.78% in assay [9]; -0.73% in [10]; 16.2% in assay [11]; -1.33% in assay [12]. In addition, the inhibition in assay [13] was 0.56%; in assay [14], -2.06%; in [15], -7.26%; in [16], 0.47%; in assay [17], -0.88%; in [18], 0.07%. For the same compound, the values for the inhibition in [19] and in assay [20] were -0.97% and -5.44%, respectively.
